Vaccinia pol inh: vaccinia E9 polymerase processive synthesis inhibitors, primary screen, biochemical, absorbance; Vaccinia virus DNA polymerase (E9) processive complex; in vitro processive DNA synthesis, absorbance read-out; active compounds read low; normalized absorbance, % (no concentration beside the values); 0.94% of 46,000 active; AID 493162, 2011; in the data active = normalized absorbance mostly below about 85%, no sharp cut-off; inactive = mostly above about 86%
* hit, by the source's call. Shown is part of a subset that was picked to be rich in hits.

SMILES	Vaccinia pol inh
c1ccc(Nc2cnccn2)cc1	101
Cc1cc2c(C(C)C)c(O)c(O)c(C=O)c2c(O)c1-c1c(C)cc2c(C(C)C)c(O)c(O)c(C=O)c2c1O	18*
Cc1ccc(-c2nc3ccccc3s2)cc1	71*
COC(=O)c1ccc(CSc2nnc3n(N)cnn23)cc1	101
O=C(NC(NCc1ccccc1Cl)(C(F)(F)F)C(F)(F)F)c1ccccc1	100
Cc1ccc2nc(NC(=O)C3CC(O)CN3C(=O)Oc3ccccc3)sc2c1 (stereo not given)	100
O=C1CC(c2ccccc2)=Nc2ncccc2N1	104
COc1ccc2c3c([nH]c2c1)C(C)=NCC3	100
Cc1ccc(S(=O)(=O)C2(C(=O)Nc3ncccc3C)CC2)cc1	104
O=C(Nc1ccno1)N1CCOCC1	98
Cc1ccc2cc3c(N)nn(C(=O)c4ccccc4F)c3nc2c1	102
CC1CCN(C(=O)c2scc3c2CCCC3)CC1	100
Cc1ccc(C2=C/C(=C/c3ccc(-c4cccc(C(=O)O)c4)o3)C(=O)O2)cc1	100
O=C(/C=C\c1ccccc1)Nc1nnc(-c2ccc(Cl)cc2)s1	87
CCOC(=O)NC(=O)c1ccc2ccccc2n1	102
CC1=NN(c2cccc(C(=O)O)c2)C(=O)/C1=C/c1ccc(-c2cccc(Cl)c2C)o1	51*
COc1ccc(C(=O)CSc2nnc(-c3ccco3)c(-c3ccco3)n2)cc1	68*
O=C1c2cccc(O)c2C(=O)c2c(O)cccc21	100
O=C(NCC1CCCO1)c1ccc2c(c1)N(Cc1ccc(F)cc1)C(=O)/C(=C/c1ccccc1)S2 (stereo not given)	88
COC(NC(=O)Nc1nc2ccccc2s1)(C(F)(F)F)C(F)(F)F	100
NC(CC(=O)O)C1CCCCC1 (stereo not given)	102
CC(SC1=NN2CCCC(=O)N=C2S1)c1ccccc1 (stereo not given)	97
N#CC(CCN1CCNCC1)(c1ccccc1)c1ccccc1	100
O=C(O)C1C2C=CC(C2)C1C(=O)Nc1ccc2ccccc2c1 (stereo not given)	105
COC(=O)C(C)C[N+](C)(C)C (stereo not given)	100
SMILES	Vaccinia pol inh
O=C(Nc1nccs1)c1ccc(-c2nc3ccccc3s2)s1	113
CCn1c2ccccc2c2cc(C=Nc3ccc(Cl)cc3)ccc21	102
O=C(O)CNC(=S)N(Cc1cccs1)C1CCCCC1	101
COc1cccc(C(=O)C2CC2c2ccc(Cl)cc2)c1 (stereo not given)	94
O=CN1CCN(C(=O)c2ccccc2)CC1	100
NS(=O)(=O)c1ccc2nc(NC(=O)C3CCCCC3)sc2c1	99
CN(C)Cc1c(O)ccc2occ(C(=O)c3cccc(Br)c3)c12	100
O=C(O)c1ccc(-c2ccc(/C=C3\Sc4ccccc4C3=O)o2)cc1	100
CCn1c2ccccc2c2cc(C=Nc3ccc(C)cc3O)ccc21	91
C[C@@]1(C(=O)O)CC[C@]2(C)CC[C@]3(C)C4=CC=C5C=C(O)C(=O)C=C5[C@]4(C)CC[C@@]3(C)[C@@H]2C1	77*
CN(C)c1ccc(/C=C2\SC(=O)NC2=O)cc1	102
O=C(O)c1ccc(CS(=O)(=O)c2ccccc2)o1	19*
CCOc1cc(C(=O)NCc2ccc3[nH]c(C)cc3c2)cc(OCC)c1OCC	104
N#CC(C#N)=C(N)SCc1ccccc1	115
CC(=O)n1c(=O)n(C(C)=O)c2ccccc21	89
CC(=O)n1c2ccccc2c2nc(N)sc21	64*
CCOC(=O)CCc1n[nH]c(=O)[nH]c1=O	102
Cc1cc(C)n(C(=O)c2ccc(-c3ccccc3)cc2)n1	100
Cc1ccc(C(=O)CCC(=O)Nc2cccc3ccccc23)cc1	102
COc1ccc(NC(=O)c2cn(-c3ccccc3)nc2-c2cccnc2)cc1	91
N#CCOc1ccc2c(C#N)c3ccccn3c2c1	106
NC(=O)c1ccc(-c2nnc(-c3ccccc3)o2)cc1	94
O=C(SC1=NCCc2ccccc21)c1ccccc1	97
O=C(Cn1ncc2ccccc21)Nc1ccc(Br)cn1	104
Cc1cccc(C(=O)Nc2nc(-c3ccc(F)cc3)cs2)c1	103
SMILES	Vaccinia pol inh
CN1CCN(c2nc(-c3ccccc3)c3ccccc3n2)CC1	101
CCOc1ccc(-c2nc3ccc(Br)cc3c(C(=O)O)c2C)cc1	101
O=C(C(NS(=O)(=O)c1cccc2nsnc12)c1ccccc1)N1CCc2ccccc21 (stereo not given)	86
CS(=O)(=O)NCC(O)Cn1c2ccccc2c2ccccc21 (stereo not given)	107
COC(=O)c1ccc(CSC(=N)N)cc1	81*
CCc1ccc(Nc2c3c(nc4ccccc24)CCCC3)cc1	91
CCC(=O)Nc1ccccc1-c1nc2ccccc2s1	95
CN(C)C(=O)c1cnc(Cl)c2ccccc12	110
O=C1CSC(=S)N1/N=C/c1cc(Br)cc(Br)c1O	81*
CCc1cc2c(=O)c(-c3ccc4c(c3)OCO4)coc2cc1O	82*
C=CCn1c(-c2ccccc2)nn(CCC#N)c1=S	100
Cc1ccc2oc(-c3ccc(Cl)cc3)cc(=O)c2c1	108
CCc1ccccc1NC(=O)CC(NCC1CCCO1)C(=O)O (stereo not given)	97
CCOc1cc(/C=C2/SC(=S)NC2=O)cc(Br)c1O	69*
O=C(NCCn1ccc2ccccc21)c1ccc(Br)o1	99
O=C(CC1(O)C(=O)N(CCc2ccccc2)c2ccc(Cl)cc21)c1ccccc1 (stereo not given)	96
COc1cc(Cl)c(C)cc1NCC(=O)Nc1cccnc1Cl	99
CNC(=O)CC1Nc2ccccc2NC1=O (stereo not given)	103
O=C(CSC1=NCCc2ccccc21)c1ccccc1Cl	87
Cc1ccc(S(=O)(=O)CCl)cc1	97
O=C(O)c1cc(-c2ccco2)nc2ccc(Br)cc12	87
COC(=O)c1ccc(NC(=O)CC23CC4CC(CC(C4)C2)C3)cc1	96
Fc1ccc(-c2onc3ccc(-c4ccn[nH]4)cc23)cc1	79*
O=C(Nc1ccccc1)N1CCN(c2ccc(C(F)(F)F)cn2)CC1	97
COC(=O)C(Cc1c[nH]c2ccccc12)NC(=O)C12CC3CCC1CC(C3)C2 (stereo not given)	100
SMILES	Vaccinia pol inh
COc1cccc(-n2ccnc2SCC(=O)NCc2ccc3c(c2)OCO3)c1	96
FC(F)(F)c1ccnc(NCCNC(=S)NCc2ccco2)n1	96
CC(C)c1ccccc1NC(=O)COC(=O)COc1ccc(Cl)cc1	97
CCOC(=O)Nc1ccc(Br)cc1C(NCC(=O)OC)c1ccccc1 (stereo not given)	98
COC(CN(C)C(=O)c1cc2c(s1)-c1ccccc1OC2)OC	84
O=C(NCCC1=CCCCC1)c1n[nH]c(=O)c2ccccc12	103
CCN(CC)Cn1nc2c3c(cccc3c1=O)-c1ccccc1-2	57*
COc1ccc(Nc2cc(C(F)(F)F)ccc2Cl)c(C(=O)O)c1	60*
CC(C)c1ccc2c(c1)c1c3n2CCN(CC#N)C3CCC1 (stereo not given)	99
FC(F)=C(F)CCSC1=NCCN1	114
Cn1nc(C(=O)NC2CCCc3ccccc32)c2c1-c1ccccc1SC2 (stereo not given)	106
O=C(OCCO)c1cccc2c1-c1ccccc1C2=O	74*
COc1ccc(-n2cccc2CO)cc1	98
O=C(CCC(=O)c1ccc(F)cc1)OCc1ccc(Br)cc1	103
COc1ccccc1Nc1ncc(C(=O)NCCc2ccc(OC)c(OC)c2)c2ccccc12	100
Cc1nc2ccccc2c2oc(C(=O)NCCN(C)C3CCCCC3)cc12	46*
